Laboratory results published in PubChem BioAssay (NCATS).
Results filed as inconclusive are left out. Activity calls are given as the source filed them. Calls come from the whole dose curve; as a rule, active = well fitted cell-killing curve with a large enough effect; inconclusive = small, poorly fitted or top-dose-only effect, or effect the other way; inactive = flat fitted curve, though single readings scatter. Where a SMILES comes first, the peptide text is derived from it. The star is where a group is joined. Cbz = O=C(OCc1ccccc1)*; CH2F = FC*

Tests used:
Assay in all cases: Primary qHTS to identify gynecologic anti-cancer compounds using libraries of approved drugs and bioactive compounds (AID 1345084); note: nearly all actives have a fitted effect of over 55% in size
Settings in all cases: Gynecologic cancer cell panel viability, ATPlite luminescence, 48 h; series mostly up to 57.5 µM
OV90 = test system: OV90
In short: (§1)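 In this quantitative HTS, cell killing is estimated from loss of ATP-dependent luciferase light. Cells see five compound concentrations over a 48 h exposure.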

PA-1 = test system: PA-1
In short: as §1

SKOV3 = test system: SKOV3
In short: as §1

Tov-21-G = test system: Tov-21-G
In short: as §1

Tov112D = test system: Tov112D
In short: as §1
% is set by controls: 0 for no effect and ±100 for the full control effect.

COC(=O)C1=CO[C@@H](O[C@@H]2O[C@H](CO[C@@H]3O[C@H](CO)[C@@H](O)[C@H](O)[C@H]3O)[C@@H](O)[C@H](O)[C@H]2O)[C@@H]2C(CO)=CC[C@H]12
inactive: Potency (OV90) | Potency (PA-1) | Potency (SKOV3) | Potency (Tov-21-G) | Potency (Tov112D)

CC1CC(=O)[C@]2(O)C(C(=O)OCCc3ccc(O)cc3)=CO[C@@H](O[C@@H]3O[C@H](CO)[C@@H](O)[C@H](O)[C@H]3O)[C@H]12 (stereo not given in full)
inactive: Potency (OV90) | Potency (PA-1) | Potency (SKOV3) | Potency (Tov-21-G) | Potency (Tov112D)

Fc1cccc(CN(C2=NCCN2)c2c(Cl)cccc2Cl)c1
inactive: Potency (OV90) | Potency (PA-1) | Potency (SKOV3) | Potency (Tov-21-G) | Potency (Tov112D)

CC(C)Oc1ccc(-c2nc(-c3cccc4c3CCC4NCCC(=O)O)no2)cc1C#N (stereo not given)
inactive: Potency (OV90) | Potency (PA-1) | Potency (SKOV3) | Potency (Tov-21-G) | Potency (Tov112D)

O=C(O)C(Cc1ccccc1)NC(=O)C1CCCN1 (stereo not drawn) (H-Pro-Phe-OH; configuration not given here)
inactive: Potency (OV90) | Potency (PA-1) | Potency (SKOV3) | Potency (Tov-21-G) | Potency (Tov112D)

CC(=O)OC1C(O)C(C)(O)C(/C=C/C(=O)O)C2(C)CCCC(C)(C)C12 (stereo not given)
inactive: Potency (OV90) | Potency (PA-1) | Potency (SKOV3) | Potency (Tov-21-G) | Potency (Tov112D)

CC1(C)CCC2(C(=O)O)CCC3(C)C(=CCC4C5(C)CCC(O)C(C)(CO)C5C(O)CC43C)C2C1 (stereo not given)
inactive: Potency (OV90) | Potency (PA-1) | Potency (SKOV3) | Potency (Tov-21-G) | Potency (Tov112D)

O=C(O)/C=C/c1ccc2occc2c1O[C@@H]1O[C@H](CO)[C@@H](O)[C@H](O)[C@H]1O
inactive: Potency (OV90) | Potency (PA-1) | Potency (SKOV3) | Potency (Tov-21-G) | Potency (Tov112D)

Cc1occc(=O)c1O[C@@H]1O[C@H](COC(=O)CC(C)(O)CC(=O)O)[C@@H](O)[C@H](O)[C@H]1O (stereo not given in full)
inactive: Potency (OV90) | Potency (PA-1) | Potency (SKOV3) | Potency (Tov-21-G) | Potency (Tov112D)

CC(C(=O)Nc1cc(C#N)ccc1CCCC(=O)O)c1ccc(F)c2ccccc12 (stereo not given)
inactive: Potency (OV90) | Potency (PA-1) | Potency (SKOV3) | Potency (Tov-21-G) | Potency (Tov112D)

C=C1CC2C3(C)C(O)CC(=O)C(C)(C)C3C(O)C(OC(C)=O)C2(C)C2C(=O)OC(C)(C(=O)OC)C(=O)C12C (stereo not given)
inactive: Potency (OV90) | Potency (PA-1) | Potency (SKOV3) | Potency (Tov-21-G) | Potency (Tov112D)

CNc1nc(Cc2ccccc2)nc2c1CCNC[C@@H]2C
inactive: Potency (OV90) | Potency (PA-1) | Potency (SKOV3) | Potency (Tov-21-G) | Potency (Tov112D)

O=C(O)CC1(O)C(=O)Nc2ccccc21 (stereo not given)
inactive: Potency (OV90) | Potency (PA-1) | Potency (SKOV3) | Potency (Tov-21-G) | Potency (Tov112D)

CC1(C)CC[C@]2(C(=O)O[C@@H]3O[C@H](CO)[C@@H](O)[C@H](O)[C@H]3O)CC[C@]3(C)C(=CCC4[C@@]5(C)C[C@H](O)[C@H](O[C@@H]6OC[C@@H](O)[C@H](O)[C@H]6O)[C@@](C)(CO)C5CC[C@]43C)C2C1 (stereo not given in full)
inactive: activity change, negative = cytotoxicity (OV90) 6.42% [at 11.6 µM] | activity change, negative = cytotoxicity (PA-1) 8.05% [at 11.6 µM] | activity change, negative = cytotoxicity (SKOV3) 21.5% [at 11.6 µM] | activity change, negative = cytotoxicity (Tov-21-G) -9.27% [at 11.6 µM] | activity change, negative = cytotoxicity (Tov112D) 3.56% [at 11.6 µM]

CC1(C)[C@@H]2CC=C(CO[C@@H]3O[C@H](CO[C@@H]4OC[C@H](O)[C@H](O)[C@H]4O)[C@@H](O)[C@H](O)[C@H]3O)[C@H]1C2
inactive: Potency (OV90) | Potency (PA-1) | Potency (SKOV3) | Potency (Tov-21-G) | Potency (Tov112D)

CC1OC(O[C@@H]2[C@@H](O)[C@H](OC(=O)[C@]34CCC(C)(C)C[C@H]3C3=CCC5[C@@]6(C)CC[C@H](O[C@@H]7O[C@H](C(=O)O)[C@@H](O)[C@H](O[C@@H]8OC[C@@H](O)[C@H](O)[C@H]8O)[C@H]7O[C@@H]7O[C@H](CO)[C@H](O)[C@H](O)[C@H]7O)[C@@](C)(C=O)C6CC[C@@]5(C)[C@]3(C)C[C@H]4O)O[C@H](C)[C@@H]2OC2OC(C)C(OC3OCC(O)C(O)C3O)C(O)C2O)C(O)C(O)C1O (stereo not given in full)
inactive: activity change, negative = cytotoxicity (OV90) 6.42% [at 6.55 µM] | activity change, negative = cytotoxicity (PA-1) -6.4% [at 6.55 µM] | activity change, negative = cytotoxicity (SKOV3) -2.08% [at 6.55 µM] | activity change, negative = cytotoxicity (Tov-21-G) 5.64% [at 6.55 µM] | activity change, negative = cytotoxicity (Tov112D) 10.7% [at 6.55 µM]

COc1cc(C(C)=O)ccc1O[C@@H]1O[C@H](CO[C@@H]2OC[C@@H](O)[C@H](O)[C@H]2O)[C@@H](O)[C@H](O)[C@H]1O
inactive: Potency (OV90) | Potency (PA-1) | Potency (SKOV3) | Potency (Tov-21-G) | Potency (Tov112D)

COC(=O)CC[C@H](NC(=O)[C@H](CC(C)C)NC(=O)OCc1ccccc1)C(=O)N[C@@H](Cc1cnc[nH]1)C(=O)N[C@@H](CC(=O)OC)C(=O)CF (Cbz-LE(OMe)HD(OMe)-CH2F)
inactive: activity change, negative = cytotoxicity (OV90) 0.73% [at 11.6 µM] | activity change, negative = cytotoxicity (PA-1) -3.2% [at 11.6 µM] | activity change, negative = cytotoxicity (SKOV3) -4.39% [at 11.6 µM] | activity change, negative = cytotoxicity (Tov-21-G) 4.92% [at 11.6 µM] | activity change, negative = cytotoxicity (Tov112D) 6.4% [at 11.6 µM]

C[C@@H]1O[C@@H](O[C@@H]2[C@@H](O)[C@H](O[C@@H]3[C@@H](O)[C@@H](O)[C@H](O[C@H]4[C@H](OC(=O)[C@]56CCC(C)(C)C[C@H]5C5=CCC7[C@@]8(C)C[C@H](O)[C@H](O[C@@H]9O[C@H](C(=O)O)[C@@H](O)[C@H](O)[C@H]9O)[C@@](C)(CO)C8[C@H](O)C[C@@]7(C)[C@]5(C)C[C@H]6O)O[C@@H](CO)[C@@H]4O)O[C@H]3C)OC[C@H]2O)[C@H](O)[C@H](O)[C@H]1O (stereo not given in full)
inactive: activity change, negative = cytotoxicity (OV90) 0.206% [at 6.55 µM] | activity change, negative = cytotoxicity (PA-1) 24% [at 6.55 µM] | activity change, negative = cytotoxicity (SKOV3) -4.92% [at 6.55 µM] | activity change, negative = cytotoxicity (Tov-21-G) 2.22% [at 6.55 µM] | activity change, negative = cytotoxicity (Tov112D) 5.57% [at 6.55 µM]
